Measurements taken from ChEMBL document CHEMBL4513216, “Probing the Open Global Health Chemical Diversity Library for Multistage-Active Starting Points for Next-Generation Antimalarials” (ACS Infect Dis, 2020).
About 2,700 (4%) of roughly 68,000 compounds showed an effect of 50% or more. The sample as a whole holds a higher share of strong results than the screen did.

Test system: Plasmodium berghei
Test: Screen against P. berghei liver stage (PbLuc), transformed with Luciferase, at 2uM
Type: functional, HepG2
Conditions: tested at 2 uM

SMILES | INHIBITION
COc1ccc(F)cc1-n1cnc(CCNC(C)=O)c1 | 45.82%
CSCC(CCO)NC(=O)Nc1ccc(Br)cc1 (configuration not stated) | -39.48%
Cc1noc(C)c1CNC(=O)N1CCN(CC2CC2)CC1 | -20.36%
Cc1cc(=O)[nH]c(SCC(=O)N(C)CC2Cc3ccccc3CN2C)n1 (configuration not stated) | -15.36%
CC(=O)N[C@@H]1CN(C2CCN(c3cccc(Cl)c3)CC2)C[C@H]1C(C)C | 21.97%
CCc1nnc2n1CCN(C(=O)c1cc3cc(C)ccc3[nH]1)C2 | 37.68%
Cc1nn(C)c2ncnc(N3CCCC(OCc4cccnc4)C3)c12 (configuration not stated) | 70.81%
CS(=O)(=O)N1C[C@@H]2C[C@H](C(=O)N3CCOCC3)[C@H](C1)O2 | 54.01%
COCCN(Cc1ccccn1)C(=O)Nc1cccnc1N1CCCC1 | -40.03%
O=C1CCC2(CCCN(CCc3ccccc3)C2)N1Cc1cccnc1 (configuration not stated) | 42.18%
Cc1nn(C)c2c(=O)n(C)c(NCC3CCCO3)nc12 (configuration not stated) | 37.45%
CC(C)NC(=O)c1cc(-c2ccc(S(C)(=O)=O)cc2)c2cnn(C)c2n1 | 10.93%
N#Cc1ccccc1N1CCCN(C(=O)CCc2ccsc2)CC1 | -107.32%
CC(C)C(O)CCNC(=O)Nc1cc(F)ccc1-n1cccn1 (configuration not stated) | 37.43%
Cc1cc(C)n(C2CN(CCc3ccccn3)C2)n1 | -7.32%
CNC(=O)[C@@H]1C[C@H]2CN(C(=O)c3ccco3)C[C@H]2N1C(C)C | -11.99%
CN(C)c1ccc(C(=O)N2CCCC(n3cccn3)C2)cn1 (configuration not stated) | 39.54%
Cc1nn(C)c(C)c1CN(C)S(=O)(=O)c1c(C)n[nH]c1C | 16.49%
Nc1cc2c(nn1)CCN(C(=O)c1csc(-c3ccco3)n1)C2 | 64.9%
COc1cccc(CN(C)Cc2ccc(C#N)cc2)c1OC | 10.52%
CC(C)N(C)C(=O)C1CCC(=O)N(CCc2cccc(F)c2)C1 (configuration not stated) | 68.39%
CC(C)(C)CN1CC(COc2ccccc2)Oc2ccncc2S1(=O)=O (configuration not stated) | 14.96%
CCc1nnc(Nc2cccc(C3CCN(CC4CC4)CC3)n2)s1 | 20.71%
COc1ccc(N2CCN(C(=O)CCc3n[nH]c(C)n3)CC2=O)cc1 | 62.3%
CC1CN(CCC(=O)NCCc2cccnc2)Cc2ccccc2O1 (configuration not stated) | 52.3%
NC(=O)C(Cc1ccccc1)NS(=O)(=O)Cc1ccccc1F (configuration not stated) | 53.13%

SMILES | INHIBITION
CNC(=O)C1(CCCc2ccncc2)CCCN1 (configuration not stated) | -0.51%
Cc1nccn1CCN(C)C(=O)C1CCN(C(=O)C2CCC2)CC1 | 20.45%
Cn1cc(N2C(=O)CC[C@@H]3[C@H]2CCN3CCc2ccccc2)cn1 | -18.2%
CN(C)Cc1cnc(C2CCN(C(=O)c3ccccc3F)C2)[nH]1 (configuration not stated) | -17.01%
Nc1cc(C(=O)N2CCC(Oc3cccc(C(F)(F)F)c3)CC2)ccn1 | 72.05%
O=C(c1ccoc1)N1CCO[C@]2(CCC[C@H]2COCc2cccnc2)C1 | 5.85%
O=C(CN1CCCCCC1=O)NCC1CCN(c2ccccc2)C1 (configuration not stated) | -17.17%
O=C(Nc1cc(F)ccc1OCC1CCCO1)N1CCSCC1 (configuration not stated) | 9.23%
COc1c(C)cnc(CN(C)C2CCCCC2)c1C | 11.8%
O=C1NC[C@@]2(C(=O)O)CN(Cc3cccc(OC4CCCC4)c3)C[C@@H]12 | 62%
Cc1csc(N2CCN(C(=O)c3c(C)oc(C)c3C)CC2)n1 | 58.52%
CN(C)c1ccc(CN(CCCn2ccnc2)Cc2c[nH]cn2)cc1 | 18.15%
CC(C)N1CCC(N(C)c2ccnc(N(C)C)n2)CC1 | 69.67%
O=C(NC1CC1)[C@@H]1CCO[C@@H]2CCN(CC3CCC3)C[C@H]21 | 9.98%
c1ccn(Cc2nnc3n2CCCN(Cc2ccoc2)C3)c1 | 18.31%
CC(=O)N(C)c1nc(CN2CCCC2Cn2nc(C)cc2C)cs1 (configuration not stated) | -43.47%
CCc1cc(CNC(=O)N(C2CC2)C(C)c2ccco2)on1 (configuration not stated) | -27.89%
CC(C)N1[C@H](CN2CCCC2)C[C@@H]2CN(C(=O)c3ccoc3)CC[C@@H]21 | 50.32%
CC(C(=O)N1CCc2sccc2C1)N1CCC(S(N)(=O)=O)CC1 (configuration not stated) | 44.37%
CN1Cc2c(C(=O)Nc3cccnc3)ncn2-c2ccccc2S1(=O)=O | 8.85%
CCc1[nH]ncc1C(=O)N1CCN(c2nccc(OC)n2)CC1 | -85.11%
Cc1nc2ccnn2c(C)c1CCC(=O)N1CCN(C2CC2)CC1 | 26.4%
O=C(NC1CCCC1)C1CCN(c2cc(-n3ccnc3)ncn2)CC1 | 70.33%
Cc1ccccc1-n1cnc(Cl)c1CO | -40.04%
CNC(=O)C(NC(=O)c1nccn2ccnc12)c1ccc(F)c(F)c1 (configuration not stated) | 29.53%
Cc1occc1C(=O)N1CCC2(CCC(C(=O)NCC3CC3)O2)CC1 (configuration not stated) | 51.19%

SMILES | INHIBITION
CCCS(=O)(=O)N(C)C(=O)CCc1ccsc1 | 8.59%
CN1CC[C@H]2OCC[C@@]2(C(=O)NCCc2ccccn2)C1 | 23.81%
O=S1(=O)c2ccccc2C2(CCN(Cc3cccnc3)C2)N1CC1CC1 (configuration not stated) | 30.39%
O=C(O)c1c(-c2cncnc2)ncc2c1CCN(Cc1cccnc1)C2 | 11.98%
Cc1ccccc1[C@@H]1CN(C(=O)c2ccc3[nH]nnc3c2)C[C@H]1C(=O)O | -45.64%
CC(C)Oc1ccccc1CNC(=O)N(C)C(C)CS(C)(=O)=O (configuration not stated) | -25.21%
CN(Cc1ccccc1F)C(C(N)=O)c1ccccc1 (configuration not stated) | 24.62%
OCC(O)CSCc1nnc(-c2cccc(F)c2)o1 (configuration not stated) | 10.23%
c1ccc(-c2noc(C3CCN(CCn4cccn4)CC3)n2)cc1 | 43.44%
CCc1nnc2n1CCN(C(=O)c1cc3c(F)cccc3[nH]1)C2 | 9.17%
COC(=O)CC(NC(=O)CCn1cccn1)c1ccc(C)cc1 (configuration not stated) | 60.13%
CC(C)[C@@H]1CN(CC(=O)NCc2ccco2)C[C@H]1NS(=O)(=O)N(C)C | -30.53%
CC(Cn1cccn1)NCc1nc(-c2cccnc2)no1 (configuration not stated) | -15.36%
O=C([C@H]1COC[C@H]2CN(C3CCCC3)C[C@H]21)N1CCCO1 | 0.13%
Cc1nc(C)n(C2CCCN(C(=O)c3csc(C)n3)C2)n1 (configuration not stated) | -47.87%
O=C(Cn1cccnc1=O)NCc1cccnc1OCC(F)(F)F | 3.95%
CCC(C)NC(=O)c1cc(S(=O)(=O)N2CCCC2)c(C)s1 (configuration not stated) | 53.12%
COCC(=O)N1CCC2(CCC(C(=O)N3CCCC3)O2)CC1 (configuration not stated) | 41.38%
CC(C)=CCCC(C)CN1CCC(n2cc(C(=O)NCCO)nn2)CC1 (configuration not stated) | 48.93%
O=C(c1cnc(-c2ccccn2)s1)N1CCCC(n2cccn2)C1 (configuration not stated) | 51.94%
Cc1nc(CNc2nc3c(s2)c(C)nn3C)cs1 | 38.49%
COCCN1CCCC1c1ccnc(-c2ccccc2)n1 (configuration not stated) | 14.3%
c1ccc(Cn2cccn2)c(CN2CCC3(CCCNC3)C2)c1 (configuration not stated) | 31.9%
CC(C)CN1CCC2(CC1)C(=O)Nc1ccc(C(=O)N(C)C)cc12 | 11.28%
CC(=O)NCCNC(=O)c1nc(C2CC2)n(-c2ccccc2Cl)n1 | -1.79%
